ClpP mod: qHTS Assay for Activators of ClpP. ATP-dependent Clp protease proteolytic subunit (Bacillus subtilis (strain 168)), P80244. purified B. subtilis ClpP, FRET peptide cleavage, 20 min. Potency, µM (doses to about 57.5 µM), inactives show at the top dose activity change, negative = active. hit rate 1.9% among 340,000. AID 651965, 2013; active means well fitted falling curve with a large enough effect; inconclusive means small, poorly fitted or top-dose-only effect; inactive means no such curve, though single readings can be large or run the other way; further: potency means the concentration at half of the fitted maximal effect; the source files actives as falling curves though it sought activators and does not explain the sign; nearly all actives have a fitted effect of over 65% in size
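Purified B. subtilis ClpP, 10 microg/mL final in Tris/HCl pH8 with KCl, BSA, glycerol and Tween-20, cleaved an Abz/nitrotyrosine-quenched decapeptide. Fluorescence (ex 320, em 430) was read at 0 and 20 min at room temperature. Delta was normalized to 5.8 microM ADEP and DMSO/no-enzyme controls.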
GLP-1R agonist: GLP-1 receptor (human) agonism; Potency, µM (top dose mostly 45.6 µM), for the others: at the top dose activation, usual class: activators; HEK293 GLP-1R CRE-luciferase, luminescence, 4-6 h; cells express a hypersensitive GLP-1R form; P43220; hit rate 0.007% among 380,000; AID 624172; further: potency means the concentration at half of the fitted maximal effect; % of control where 0% means no effect
GLP-1R inv ag: GLP-1 receptor (human) inverse agonism; P43220; HEK293 GLP-1R CRE-luciferase, luminescence, 24 h; GLP-1R form is constitutively active; Potency, µM (top dose mostly 38.3 µM), inactives show at the highest dose activity change, negative = inhibition, actives largely listed as inhibitors; hit rate 1.6% among 410,000; AID 624417; further: potency means the concentration at half of the fitted maximal effect; on the % scale 0 is the no-effect control and ±100 the full control effect; nearly all actives have a fitted effect of over 55% in size
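Inverse agonism was detected as reduced cAMP-driven luciferase luminescence after 24 h compound treatment. The cells were HEK293 clones expressing constitutively active human GLP-1R with the reporter. Reporter-only and GPR119 cell lines served as counterscreen controls.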
LDHA inh: blocks human lactate dehydrogenase A. activity change, % (values are at about 110 or 230 µM). hit rate 0.15% among 480,000. AID 1347041. P00338. purified LDHA, NADH/diaphorase-resazurin fluorescence; stronger effect = lower value; in the data active means activity change below about -30%; inconclusive means mostly about -25% to -30%;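 further: plate controls were DMSO wells for no effect and wells without enzyme for full effect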
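LDH5 2 nM; NADH 0.06 mM, pyruvate 0.2 mM; 200 mM Tris pH 7.4, EDTA, Tween-20; 5 min RT. Detection: diaphorase 0.133 mg/mL + resazurin 37 µM, fluorescence ex540/em590 at 0 and 20 min; normalized to enzyme-free and DMSO wells.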
GLP1R cytotox: cytotoxic in the GLP-1 receptor inverse agonist counter-screen; HEK293 cAMP-luciferase reporter cells, luminescence, 24 h; Potency, µM (doses to about 38.3 µM), without a hit: top-dose activity change, negative = inhibition, usual class: inhibitors; hit rate 0.13% among 410,000;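 further: loss of luciferase light is scored as toxicity; potency means the concentration at half of the fitted maximal effect; on the % scale 0 is the no-effect control and ±100 the full control effect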
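Quantitative HTS format, 1536 wells, 200 cells/uL seeded. Compounds: 23 nL, 24 h, 37 °C. Detection: luciferase reagent, luminescence at 12 min RT; decreased signal taken as cytotoxic.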
p53 reactivator: re-activators of mutant p53 | H1299 p53-A138V BP100-luciferase reporter, luminescence, 24 h | Potency, µM (highest dose often 92.2 µM), for inactives: at the highest dose activity change, positive = activation, hits mostly activators | hit rate 0.063% among 320,000 | AID 504706; further: potency means the concentration at half of the fitted maximal effect; % of control where 0% means no effect; nearly all actives have a fitted effect of over 45% in size
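p53-null H1299 cells stably carrying temperature-sensitive p53-A138V and a BP100-luciferase reporter were pinned with compounds (4-point, 1:5 series) and held 24 hrs at 37 deg C. Luminescence was read 10 min after detection reagent.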
* marks the source's active call; other numbers are inactive results; ? = inconclusive; / = not tested or not shown; ! = a repeat was not active; [ ] = remark or other dose. Hits are enriched below; roughly 2.9% of the tested compounds scored in any of these assays. Unless noted, the call rests on the fitted dose curve; in most records, active means well fitted curve in the direction sought with a large enough effect; inconclusive means small, poorly fitted or top-dose-only effect, or another doubt; inactive means no such curve, though single readings can be large; an effect the other way counts as inactive or inconclusive.

SMILES	ClpP mod	GLP-1R agonist	GLP-1R inv ag	LDHA inh	GLP1R cytotox	p53 reactivator
Cc1c(-c2nsc(NC(=O)c3ccc(Cl)cc3)n2)nnn1-c1ccc(C(C)C)cc1	25µM*	/	-24%	-7	-11%	/
Nc1c(C(=O)CSc2nnnn2-c2ccccc2)c(=O)[nH]c(=O)n1C1CC1	/	0%	4%	-5	-13%	-1%
Cc1ccc(CN2CCN(C(=O)c3cccc4ccccc34)CC2)cc1	/	12%	4µM*	-11	-2%	/
COc1ccc(-c2nc(-c3cccs3)c(-c3cccs3)[nH]2)cc1OC	35µM*	9%	?	-3	-29%	-3%
Cc1ccccc1NC(=O)c1ccc(NC(=O)C2CCCO2)cc1 (configuration not stated)	16µM*	0%	25%	-5	-1%	?
COc1ccc(CN2CN(c3ccc(Cl)cc3)C(=O)N(n3cnnc3)C2)cc1	1%	-13%	0%	0	1%	0%
OCC1(Cc2ccccc2F)CCCN(Cc2c(F)ccc(F)c2F)C1 (configuration not stated)	0%	5%	11µM*	-7	13%	6%
O=C(/C=C/c1ccc(-c2ccccc2)cc1)NCc1cccnc1	/	9%	4%	-6	-4%	0%
C=CC[C@H](CC(=O)N(CCO)Cc1ccccc1)C(=O)NC[C@@H](OC(=O)[C@@H](CC=C)Cc1ccc(F)cc1)c1ccccc1	-3%	-5%	3.2µM*	1	-25%	10%
Nc1nc(N2CCCCC2)nc2ccccc12	18µM*	5%	0%	-8	10%	?
CCOc1ccc2[nH]c(=O)c(CN(Cc3cccs3)Cc3nnnn3C(C)(C)CC)cc2c1	-28%	1%	?	-3	11µM*	-2%
CCCn1c2ccc(C)cc2c2nnc(SCCN3CCCCC3)nc21	-3%	15%	7.1µM*!	2	-13%	-6%
CCC1(C)Cc2ccccc2-c2nc3n(c(=O)c21)CC(C(=O)O)S3 (configuration not stated)	25µM*	-5%	2%	-2	1%	-16%
CCOc1ccc(C(=O)Nc2ccc3nc(N(CC)CC)cc(C)c3c2)cc1	-28%	1%	?	-2	-9%	/
CN(CCO)c1nc(-c2cccs2)nc2ccccc12	7%	/	/	3	/	/
O=C1CCN(Cc2nc(-c3ccc(Cl)cc3)no2)CCN1	/	0%	4.5µM*	-1	-1%	1%
CC1(C)CC(=O)C2=C(C1)Nc1nc(SCCN3CCOCC3)[nH]c(=O)c1C2c1cccs1 (configuration not stated)	32µM*	-3%	15%	1	-6%	-4%
CCOC(=O)C1(Cc2cccc(Cl)c2)CCCN(C(=O)c2cn[nH]c2)C1 (configuration not stated)	-3%	3%	-11%	-9	-1%	2%
O=C(Cn1nnc(-c2ccccc2)n1)Nc1cccc(S(=O)(=O)N2CCCC2)c1	32µM*	27%	?	-2	-5%	7%
Cc1[nH][nH]c(=O)c1C(c1c(C)[nH][nH]c1=O)c1cn(Cc2ccc(Cl)c(Cl)c2)c2ccccc12	-5%	15%	?	21	3%[1.53 µM]	-3%
COc1c(OC(C)=O)ccc(/C=C/c2ccc3cccc(OCc4ccccc4)c3n2)c1[N+](=O)[O-]	1%	-13%	5µM*	-1	?	?
Cc1cc(C(=O)COC(=O)Cc2n[nH]c(=O)c3ccccc23)c(C)n1-c1cccc(C(F)(F)F)c1	-1%	-1%	7.1µM*	1	-20%	-6%
C=CCN1CCN(C(CCC)c2nnnn2Cc2ccco2)CC1 (configuration not stated)	/	-3%	?	-3	2%	1%
Oc1ccccc1-c1cc(-c2ccco2)[nH]n1	-8%	-9%	-18%	13	-8%	?
CCN1CCN(c2cc(C)c3cc(NC(=S)N4CCOCC4)ccc3n2)CC1	-13%	2%	?	6	?	11%
SMILES	ClpP mod	GLP-1R agonist	GLP-1R inv ag	LDHA inh	GLP1R cytotox	p53 reactivator
Cc1nc2c(C(=O)NCCC(C)C)c[nH]n2c(=O)c1Cl	32µM*	0%	-6%	3	-14%	1%
COc1ccc(-n2nc3c(c2NC(=O)COc2ccccc2OC)CS(=O)(=O)C3)cc1	2%	-4%	9%	3	10%	/
O=C(CN1CCN(c2ccc(Cl)cc2)CC1)Nc1ccc(F)cc1	-3%	0%	?	7	5%	2%
CC(=O)NC(C(=O)c1ccccc1)N1CCCCC1 (configuration not stated)	/	-7%	4%	-1	-3%	/
CCNCC(O)COCc1ccc(OC)cc1 (configuration not stated)	/	/	/	5	/	/
CCC(C)C(C(=O)OCC[N+](C)(CC)CC)c1ccccc1 (configuration not stated)	/	0%	/	/	/	/
O=C1CCCC2=C1C(c1ccc(Cl)cc1Cl)n1nnnc1N2 (configuration not stated)	/	/	/	12	/	/
Cc1cc(C)c2cc(CN(CCO)Cc3nnnn3Cc3ccccc3)c(=O)[nH]c2c1	-9%	0%	6%	3	-18%	2%
O=C(O)C1CCN(c2nc(-c3ccccc3)nc3c2oc2ccccc23)CC1	-22%	3%	?	-12	-19%	8%
COc1ccc(NC(=O)Cn2cnc3c(nc4n3CCCCC4)c2=O)cc1Cl	0%	/	3%	-11	1%	/
C=CS(=O)(=O)N(Cc1ccccc1)[C@H](CO)CC(C)C	2%	7%	-5%	5	-4%	/
O=C1[C@H]2[C@@H](c3ccc(F)cc3)N3C(=O)N(c4cccc(Cl)c4)C(=O)[C@@]3(Cc3ccccc3)[C@H]2C(=O)N1C1CCCCC1	1%	-1%	5.6µM*	-2	3%	21%
CCN(CC(=O)Nc1ccc2c(c1)OCCO2)CC(=O)Nc1ccccc1C(F)(F)F	1%	14%	-1%	-46*	-10%	18%
Cc1ccc(-c2[nH]ncc2/C=C(\C#N)C(=O)NC2CCCCC2)cc1	0%	2%	7.9µM*	-7	-15%	-6%
CS(=O)(=O)N(Cc1ccc(C(=O)NN=C2CCCCCC2)cc1)c1ccccc1	32µM*	4%	18%	-1	20%	4%
O=C(CCNC(=O)c1ccccc1Cl)Nc1ccccc1N1CCCC1	-1%	0%	1%	2	-2%	7%
COc1ccc(CN2CCN(Cc3ccco3)CC2)cc1OC	0%	0%	10%	-34*	4%	16%

Compound activity from PubChem.
